Bcl-B Bim block – inhibitors of Bim-Bcl-B binding, primary screen, biochemical, multiplexed, human Bcl-2 family; Bcl-2-like protein 10 (Homo sapiens), Q9HD36; bead-based flow cytometry, Bim peptide-Bcl-B binding; inhibition, % at 10 µM; 190,000 tested, 0.073% active; AID 951, 2007;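 note: 0% = tracer peptide without compound and 100% = reference inhibitor peptide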
Bim-Bcl-XL – inhibitors of Bim-Bcl-XL binding, primary screen, biochemical, multiplexed, bead flow cytometry, human Bcl-XL; Bcl-2-like protein 1 (Homo sapiens), Q07817; Bim peptide-Bcl-XL binding, fluorescence; inhibition, % at 10 µM; 190,000 tested, 0.04% active
Target sequence (Q07817 whole entry, looked up): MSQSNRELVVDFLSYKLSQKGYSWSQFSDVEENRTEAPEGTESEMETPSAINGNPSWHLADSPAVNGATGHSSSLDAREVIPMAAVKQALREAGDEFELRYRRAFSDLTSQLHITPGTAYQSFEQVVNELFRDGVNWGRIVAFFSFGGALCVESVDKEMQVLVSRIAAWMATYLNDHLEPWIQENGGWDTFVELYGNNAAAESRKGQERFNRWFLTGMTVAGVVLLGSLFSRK
Bfl-1 Bim block – inhibitors of Bim binding to Bfl-1, primary screen, biochemical, multiplexed, bead-based flow cytometry. Bcl-2-related protein A1 (Homo sapiens), Q16548. Bim-Bfl-1 binding inhibition. inhibition, % at 10 µM. 190,000 tested, 0.12% active. AID 1008, 2008;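 note: 0% = wells without compound plus tracer and 100% = blocker peptide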
Bim-Bcl-W – inhibitors of Bim binding to Bcl-W, primary screen, biochemical, multiplexed, bead-based flow cytometry; Bcl-2-like protein 2 (Homo sapiens), Q92843; Bim peptide-Bcl-W binding; inhibition, % at 10 µM; 190,000 tested, 0.02% active; AID 952, 2007;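 note: 0% = bound tracer without compound and 100% = peptide blocker; higher means less fluorescent Bim peptide bound to Bcl-W beads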
Target sequence (Q92843 whole entry, looked up): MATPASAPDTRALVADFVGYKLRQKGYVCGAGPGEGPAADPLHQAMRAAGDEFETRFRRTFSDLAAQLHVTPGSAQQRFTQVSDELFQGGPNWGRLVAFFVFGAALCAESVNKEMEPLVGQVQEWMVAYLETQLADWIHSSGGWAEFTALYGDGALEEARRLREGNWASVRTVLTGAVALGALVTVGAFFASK
BCLXL inh – inhibitors of human Bcl-xL, primary screen, biochemical, fluorescence polarization, HTS | 320,000 tested, 0.7% active | inhibition, % at 10.9 µM | AID 2129, 2009 | GST-Bcl-xL / FITC-Bim BH3 peptide fluorescence polarization | Bcl-2-like protein 1 (Homo sapiens), Q07817;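 active = inhibition above the mean of all tested compounds plus 3 SD, cutoff set per campaign, cut at about 30% in these data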;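 note: 0% = DMSO wells and 100% = unlabeled Bim-BH3 peptide competitor; inhibitors lower millipolarization by displacing the labeled peptide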
Bim-Bcl-2 – inhibitors of Bim-Bcl-2 binding, primary screen, biochemical, multiplexed, human Bcl-2 family; inhibition, % at 10 µM; 190,000 tested, 0.06% active; AID 950, 2007; Apoptosis regulator Bcl-2 (Homo sapiens), P10415; Bead-based flow cytometry, Bim peptide-Bcl-2 binding; in the data active = inhibition above about 40%;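 note: 0% = no compound wells with probe peptide and 100% = reference peptide inhibitor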
An asterisk follows results filed as active; u = inconclusive; x = no result shown; ! = a repeat was not active. The list is not random: actives were taken first. Their share in the collection is about 0.81%. Cut-off read from the data, not from the text of the source, unless noted: active = inhibition above about 40%.

SMILES	Bcl-B Bim block	Bim-Bcl-XL	Bfl-1 Bim block	Bim-Bcl-W	BCLXL inh	Bim-Bcl-2
Oc1ccccc1/C=N/c1c(-c2ccco2)nc2ccccn12	16	6	-3	-2	24	-1
COc1ccc(Nc2nnc(SCc3cc(=O)n4ccsc4n3)s2)cc1	-11	-7	3	-6	66*	0
Cn1c(=O)c2[nH]c(-c3ccccc3O)nc2n(C)c1=O	5	3	1	6	14	2
COc1ccc(N2C(=O)CC(C#N)=C2N)cc1	2	2	-1	5	11	4
O=C(O)Cn1c(=O)c2c3c(sc2n(Cc2ccccc2F)c1=O)CCCC3	x	x	x	x	4	x
O=[N+]([O-])c1ccc(O)c2cccnc12	-6	-1	-3	-1	44*	0
Cc1ccc(-n2c(C)nnc2SCC(=O)NNC(=O)c2ccco2)cc1	-10	-2	-6	-3	-2	-5
Cc1c2ccccc2nc2c(F)c(NCCO)c(F)c(F)c12	2	0	5	3	157*	15
Cc1oc(C)c2c(=O)ccc3c(c12)OC(N)=C(C#N)C3c1ccccc1 (configuration not stated)	x	x	x	x	32*	u
CCOC(=O)CN1C=C(c2ccc3ccccc3n2)C(C[N+](=O)[O-])c2ccccc21 (configuration not stated)	-4	-6	0	-4	101*	3
COc1ccc(C2=CC3=C(Br)C(=O)C(C)(OC(=O)C4CCCC4)C(=O)C3=CO2)cc1 (configuration not stated)	x	x	x	x	31*	x
S=c1[nH]cc(-c2ccccc2)n1-c1ccccc1Cl	26	-4	-14	-3	-13	-12
O=C(c1nc2ccc(Cl)cn2c1CN1CCCC1)N1CCc2ccccc2C1	x	x	x	x	57*	x
CC1C2(C)OC(=N)C(C#N)(C(C)O2)C1(C#N)C#N (configuration not stated)	x	x	x	x	52*	x
O=C(O)c1cc(-c2ccco2)nc2ccc(Br)cc12	-3	5	-5	1	96*!	-3
O=C(CCl)c1cc2c3c(c1)CC(=O)N3CCC2	x	x	x	x	7	x
COc1ccc2c(c1)c1nc3ccccc3nc1n2CC(=O)OC(C)C	0	-9	0	-3	60*	-1
CC(C)Oc1ccc(CN2CCCC(CO)(Cc3ccc(F)cc3)C2)cc1 (configuration not stated)	x	x	x	x	36*	x
CSc1ccc(/C=C/C(=O)NC(=O)c2ccccc2O)cc1	-4	0	0	2	6	1
Nc1cc(C(=O)O)c(N)c2c1C(=O)c1ccccc1C2=O	x	x	x	x	155*	x
CCCCn1c(-c2cccnc2)nc2cc3[nH]c(=O)c(C(C)C)nc3cc21	x	x	x	x	31*	x
COc1ccc(-c2onc(C)c2-c2ccccc2)c(O)c1	-2	-3	-10	0	3	-5
CCOC(=O)C1=C2NC(=O)c3ccccc3N2C(=O)C1	-7	-2	-3	-2	48*	-1
CCOc1ccc2c(c1)/C(=N/N1C(=O)c3ccccc3C1=O)C(=O)N2	-3	0	-3	0	-3	0
COc1ccc(C=Nc2cccnc2N)cc1	x	x	x	x	46*	x
O=C(c1cc2ccccc2oc1=O)N(c1ccccc1)C1C=CS(=O)(=O)C1 (configuration not stated)	21	38	41*	28	0	24
Cc1ccc(S(=O)(=O)N(OCc2ccccc2)C(C)C(=O)O)cc1 (configuration not stated)	x	x	x	x	6	x
COc1ccc(NC(=O)Cn2c(=O)cnc3ccccc32)cc1S(=O)(=O)N1CCCCC1	x	x	x	x	-3	x
CC(C(=O)N(C)C1CCS(=O)(=O)C1)N1C(=O)/C(=C/c2ccco2)SC1=S (configuration not stated)	x	x	x	x	16	x
